Compound activity (PubChem BioAssay)
Compounds with a hit are over-represented: about 2.8% of the library has one in this group of screens.
Platelet DG rel – inhibitors of platelet dense granule secretion, primary screen, cell-based, MLPCN, human platelets; hit rate 0.22% among 300,000; AID 1663, 2009; human platelet-rich plasma, SFLLRN dense granule ATP release, luminescence; inhibition, %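 (compounds screened at 7.5 µM in platelet-rich plasma)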;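 active means mean replicate score, as percent of positive control, at or above 50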
HSP90 refold inh – HSP90 inhibitors, primary screen, cell lysate, luminescence; Heat shock protein HSP 90 (rabbit reticulocyte lysate; luciferase refolding); Rabbit reticulocyte lysate, luciferase refolding luminescence, 3 h; inhibition, % at 5.6 µM; hit rate 0.91% among 290,000;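 active means inhibition above the screen-wide mean plus 3 SD, computed separately per campaign, cut at about 16% in these data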;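 further: 0% = DMSO wells and 100% = 60 µM geldanamycin wells; inhibitors lower the luminescence because luciferase stays unfolded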
SENP7 inh – SENP7 protease inhibitors, primary screen, biochemical, luminescence, uHTS; Sentrin-specific protease 7 (Homo sapiens), Q9BQF6; hit rate 1.5% among 330,000; inhibition, % at 5 µM; AID 434973, 2010; recombinant SENP7, Z-RLRGG-aminoluciferin luminescence, 40 min;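 active means inhibition above about 50% at the single test dose, limit read from the data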;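 further: plate controls were DMSO with enzyme for no effect and no enzyme buffer wells for full effect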
SENP6 inh – SENP6 protease inhibitors, primary screen, biochemical, luminescence, uHTS | Recombinant SENP6 catalytic domain, aminoluciferin luminescence | inhibition, % at 10 µM | hit rate 1.8% among 330,000 | AID 2599, 2010;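 active means inhibition above about 50% at the single tested dose, limit read from the data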;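 further: plate controls were DMSO wells with enzyme for no effect and DMSO wells lacking enzyme for full effect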
SENP8 block-1 – human SENP8 protease inhibitors, primary screen, biochemical, fluorescence, Nedd8 protein substrate, uHTS | inhibition, % at 20 µM | recombinant SENP8 | hit rate 0.64% among 360,000 | Sentrin-specific protease 8 (Homo sapiens), Q96LD8; in the data active means inhibition mostly above about 40%, no sharp cut-off; inactive means mostly below about 27%
Target sequence (Q96LD8 whole entry, looked up): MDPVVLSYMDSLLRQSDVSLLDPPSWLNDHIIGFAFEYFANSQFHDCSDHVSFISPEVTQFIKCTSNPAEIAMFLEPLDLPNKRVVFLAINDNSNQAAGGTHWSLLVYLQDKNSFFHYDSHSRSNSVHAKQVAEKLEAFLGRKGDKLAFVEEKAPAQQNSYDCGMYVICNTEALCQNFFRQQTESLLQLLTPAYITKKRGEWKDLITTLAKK
SENP8 block-2 – SENP8 protease inhibitors, primary screen, biochemical, luminescence. hit rate 1.2% among 330,000. Sentrin-specific protease 8 (Homo sapiens), Q96LD8. inhibition, % at 10 µM. purified SENP8, Z-RLRGG-aminoluciferin cleavage. AID 2540, 2010; in the data active means inhibition above about 50%
SENP8 confirm – SENP8 protease inhibitors, retest, confirmation, biochemical, luminescence, single concentration | Recombinant SENP8, Z-RLRGG-aminoluciferin luminescence, 60 min | inhibition, % at 12.5 µM | shares compounds with SENP7 inh | AID 488912, 2010 | hit rate 40% among 6,200;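 active means mean inhibition across replicates above about 50%, limit read from the data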
SENP6 confirm – SENP6 protease inhibitors, confirmation, biochemical, luminescence, single concentration | shares compounds with SENP7 inh | recombinant SENP6, Z-RLRGG-aminoluciferin luminescence | inhibition, % at 12.5 µM | hit rate 58% among 6,200 | AID 488915, 2010
SENP7 conf – SENP7 protease inhibitors, retest, confirmation, biochemical, luminescence, single concentration | shares compounds with SENP7 inh | recombinant SENP7, Z-RLRGG-aminoluciferin luminescence, 40 min | inhibition, % at 12.5 µM | hit rate 69% among 6,200 | AID 488917, 2010
Casp3 SENP sel – caspase-3 protease inhibitors, confirmation, selectivity assay for SENP inhibitor project, biochemical, single concentration. purified caspase-3, Z-DEVD-aminoluciferin luminescence, 60 min. shares compounds with SENP7 inh. inhibition, % at 12.5 µM. AID 488918, 2010. hit rate 60% among 6,200;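 active means mean inhibition above about 50%, limit read from the data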;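 further: plate controls were enzyme with DMSO for no effect and wells without caspase-3 for full effect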
Target sequence (P42574 28-227 limits assumed): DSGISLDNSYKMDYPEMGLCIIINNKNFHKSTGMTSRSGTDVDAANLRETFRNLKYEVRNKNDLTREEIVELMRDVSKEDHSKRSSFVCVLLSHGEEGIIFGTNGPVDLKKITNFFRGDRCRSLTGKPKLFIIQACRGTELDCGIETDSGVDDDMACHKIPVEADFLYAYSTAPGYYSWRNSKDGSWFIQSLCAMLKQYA
Luc interf – luminescence interference (SENP counter-screen). inhibition, % at 12.5 µM. hit rate 39% among 6,200. shares compounds with SENP7 inh. Pre-incubated SENP8/Z-RLRGG-aminoluciferin, luciferase luminescence interference;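 active means mean inhibition above about 50% when retested at one dose, limit read from the data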;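 further: plate controls were DMSO wells with completed reaction for no effect and substrate without enzyme for full effect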
* marks the source's active call; other numbers are inactive results.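 How the source made its calls, unless noted: active means mean inhibition above about 50% in the one-dose retest (limit read from the data); inactive means the rest.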

Screening COc1cccc(NC(=O)c2ccc3nsnc3c2)c1 returned Platelet DG rel -1, HSP90 refold inh -5, SENP7 inh 60*, SENP6 inh 63*, SENP8 block-1 -13, SENP8 block-2 43, SENP8 confirm 58*, SENP6 confirm 56*, SENP7 conf 85*, Casp3 SENP sel 80* and Luc interf 71*.
Screening CCOC(=O)c1sc(=NC(=O)c2cccs2)n(C)c1C returned Platelet DG rel -8, HSP90 refold inh -10, SENP7 inh 55*, SENP6 inh -21, SENP8 block-1 -427, SENP8 block-2 4, SENP8 confirm 17, SENP6 confirm 10, SENP7 conf 17, Casp3 SENP sel 45 and Luc interf 1.
`Cc1c(N)cccc1N` gave SENP7 inh 4, SENP6 inh 6, SENP8 block-1 20 and SENP8 block-2 14.
For Cc1nc(N)nc(Nc2ccc(C#N)cc2)c1Br the results were Platelet DG rel -2, HSP90 refold inh -3, SENP7 inh 2, SENP6 inh 3, SENP8 block-1 0 and SENP8 block-2 0.
Screening Nc1nnc(-c2cccnc2)s1 returned Platelet DG rel 2, HSP90 refold inh 7, SENP7 inh 2, SENP6 inh -5, SENP8 block-1 -24 and SENP8 block-2 4.
`O=C(Nc1ccc(Cl)cc1)Nc1cccc2nsnc12` gave Platelet DG rel 6, HSP90 refold inh -2, SENP7 inh 94*, SENP6 inh 92*, SENP8 block-1 -84, SENP8 block-2 91*, SENP8 confirm -13, SENP6 confirm 91*, SENP7 conf 88*, Casp3 SENP sel 82* and Luc interf 47.
For O=C(Nc1ccc2c(c1)CCC2)c1cccc(OC(F)F)c1 the results were Platelet DG rel 12, SENP7 inh 75*, SENP6 inh 79*, SENP8 block-1 16, SENP8 block-2 68*, SENP8 confirm 61*, SENP6 confirm 68*, SENP7 conf 91*, Casp3 SENP sel 55* and Luc interf 69*.
`CCCc1cc(C(=O)NNC(=S)Nc2cccc(C)c2)cs1` gave Platelet DG rel -9, HSP90 refold inh 1, SENP7 inh 94*, SENP6 inh 79*, SENP8 block-1 10, SENP8 block-2 80*, SENP8 confirm 33, SENP6 confirm 26, SENP7 conf 8, Casp3 SENP sel 4 and Luc interf 21.
For Cc1onc(-c2ccccc2Cl)c1C(=O)NCc1cccnc1 the results were Platelet DG rel -1, HSP90 refold inh 1, SENP7 inh -11, SENP6 inh -9, SENP8 block-1 16 and SENP8 block-2 -4.
`CCCc1ccc(OCC(O)CN2CCN(c3ccccn3)CC2)cc1` (stereo unspecified) gave Platelet DG rel 0, HSP90 refold inh -1, SENP7 inh 0, SENP6 inh 11, SENP8 block-1 6 and SENP8 block-2 3.
Screening COc1cc(OC)cc(-c2cc3ccc(OC)cc3cn2)c1 returned SENP7 inh 100*, SENP6 inh 99*, SENP8 block-1 -304, SENP8 block-2 97*, SENP8 confirm 100*, SENP6 confirm 101*, SENP7 conf 104*, Casp3 SENP sel 99* and Luc interf 98*.
COc1ccc(C=C2SC(=S)NC2=O)cc1 was read as SENP8 block-1 25.
For CN(C)c1ccc(/C=N\NC(=O)c2cccc3cc[nH]c23)cc1 the results were Platelet DG rel 6, HSP90 refold inh -5, SENP7 inh 85*, SENP6 inh 86*, SENP8 block-1 -430, SENP8 block-2 76*, SENP8 confirm 84*, SENP6 confirm 82*, SENP7 conf 95*, Casp3 SENP sel 80* and Luc interf 64*.
Screening CCC(=O)Oc1ccc(C(=O)Nc2ccc3c(c2)OCO3)cc1 returned Platelet DG rel 22, HSP90 refold inh 3, SENP7 inh 73*, SENP6 inh 64*, SENP8 block-1 -7, SENP8 block-2 34, SENP8 confirm 37, SENP6 confirm 56*, SENP7 conf 62*, Casp3 SENP sel 71* and Luc interf 17.
COc1ccc(/C=N/Nc2nncc3ccccc23)c(OC)c1 was read as Platelet DG rel 33, HSP90 refold inh 3, SENP7 inh 78*, SENP6 inh 77*, SENP8 block-1 17, SENP8 block-2 64*, SENP8 confirm 15, SENP6 confirm 73*, SENP7 conf 43, Casp3 SENP sel 34 and Luc interf 4.
For Cc1ccc(S(=O)(=O)N2CCN(C(=O)CC(C)n3nc(C)c(Cl)c3C)CC2)cc1C (stereo unspecified) the results were Platelet DG rel -18, HSP90 refold inh 0, SENP7 inh -1, SENP6 inh 2, SENP8 block-1 8 and SENP8 block-2 -5.
Screening COc1ccc(C2=Nc3ccccc3OC2)cc1 returned Platelet DG rel 11, HSP90 refold inh 1, SENP7 inh 56*, SENP6 inh 71*, SENP8 block-1 inactive, SENP8 block-2 35, SENP8 confirm 98*, SENP6 confirm 99*, SENP7 conf 102*, Casp3 SENP sel 95* and Luc interf 90*.
